Holding throughout (experiment): NCI-60 one-dose screen, 48 h (100 = growth as untreated, 0 = no growth, -100 = all killed)
Conditions in all cases: 10 µM unless noted

The subject of experiment [1] is NCI-H23 lung.
The test system of experiment [2] is NCI-H226 lung.
Experiment [3] deals with NCI-H322M lung.
The test system of experiment [4] is HOP-62 NSCLC.
In experiment [5] the test system is NCI-H460 lung.
For experiment [6], the system named is HOP-92 NSCLC.
Experiment [7] has as its system NCI-H522 lung.
Experiment [8] deals with A549/ATCC NSCLC.
Experiment [9] relates to 786-0 renal.
For experiment [10], the system named is COLO 205 colon.

This is part of a sample that, as a whole, favours compounds with a hit. Of some 83,000 tested, about 20% had one in any assay.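 For each line, cells grew in 96-well plates with the test compound present at a single concentration for 48 hours.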 Unmarked numbers belong to inactive results. Calls of active or inactive are those of the source. Rule for the calls: active = growth percent below 10; inactive = the rest.

For 13 compounds, growth results are on record in PubChem BioAssay (NCI).

`O=C(NNc1nc2cc(F)ccc2n2c(CN3CC4CNCC4C3)ccc12)c1ccncn1` (stereo not given): the growth is 30.7% in [1]; 7.23% (active) in [2]; 30.8% in [3]; 38.3% in experiment [4]; 5.26% (active) in [5]; 34.5% in [6]. Besides, the growth in experiment [7] is 32.1%; in experiment [8] it was 17.8%; in experiment [9], -2.41% (active); in experiment [10], 10%.

In the case of `CC(=O)Nc1cccc(-c2nc3cc(-c4ccc(O)cc4)ccc3n2C)c1`, the growth in [1] was 48.8%; in experiment [2], 49.8%; in experiment [3], 67.1%; in [4], 54.3%; in [5], 55.4%; in experiment [6], 93.7%. Also, the growth in experiment [7] was 26.7%; in [8], 35.2%; in experiment [9], 63.2%; in experiment [10] it was 56.5%.

Consider `C=Cn1cc(C(=O)O)c(=O)c2cc(F)c(N3CCN(c4nccc(-c5nccs5)n4)CC3)cc21`, for which the growth in experiment [1] is -60.5% (active); in [2] it was -20.5% (active); in [3], -14.5% (active); in experiment [4], -34.4% (active); in experiment [5] it was 9.63% (active); in experiment [6], -32.7% (active). The growth in experiment [7] was -76.6% (active); in experiment [8], -34.3% (active); in experiment [9] it was -22.3% (active); in [10], -61.5% (active).

Take `COc1cc(NC(=O)c2cccc(C3CCc4c(cc(OC)c(OC)c4OC)O3)c2)cc(OC)c1OC` (stereo not given): the growth was 36.9% in experiment [1]; 21.4% in experiment [2]; 39.2% in experiment [3]; 30.6% in experiment [4]; 29.1% in experiment [5]; 52.4% in experiment [6]. Moreover, the growth in experiment [7] is -9.86% (active); in [8], 19.5%; in [9], 24.3%; in experiment [10], 3.7% (active).

As to `CC1=C(C(=O)c2ccccc2)C(c2ccc(-n3cncn3)cc2)n2c(nc3ccccc32)N1` (stereo not given), the growth in [1] is 87.9%; in [2] it was 87.4%; in [3] it was 79.5%; in experiment [4], 71.5%; in experiment [5], 80.5%; in [6] it was 76.1%. Besides, the growth in experiment [7] is 83.2%; in experiment [8] it was 77.1%; in [9] it was 96.8%; in experiment [10], 95.4%.

With `N#Cc1c(-c2cccc(O)c2O)cc(-c2ccc3ccccc3c2)[nH]c1=O`, the growth in experiment [1] is 52.1%; in experiment [2] it was 68.3%; in experiment [3], 72.7%; in experiment [4] it was 49.2%; in experiment [5], 41.7%; in [6], 28%. Moreover, the growth in experiment [7] was 51.3%; in [8] it was 84.9%; in [9], 64.1%; in experiment [10], 84%.

Consider `CC(=O)OC[C@@]1(C)C2CC[C@]3(C)C(CC=C4C5CC(C)(C)CC[C@]5(C(=O)Nc5ccc(C)cc5)CC[C@]43C)[C@@]2(C)C[C@@H](OC(C)=O)[C@@H]1OC(C)=O` (stereo not given in full), for which the growth in [1] was 49.3%; in experiment [2], 50.6%; in experiment [3] it was 72.8%; in experiment [4], 44.4%; in experiment [5], 13.5%; in [6], 55.8%. Besides, the growth is 48.9% in experiment [7], 41.4% in [8], 57.1% in experiment [9] and 48.8% in experiment [10].

On to `C/C(=N\N=C\c1cc([N+](=O)[O-])ccc1Cl)c1ccc2c(c1)Nc1ccccc1S2`, for which the growth in [1] was 54.7%; in experiment [2], 53%; in experiment [3] it was 37.3%; in experiment [4] it was 15.7%; in [5] it was 9.18% (active); in [6], 54.1%. The growth in experiment [7] was 60.3%; in experiment [8] it was 29.3%; in experiment [9] it was 21.1%; in experiment [10] it was 61.3%.

Take `COc1cc(OC)cc(-c2cc3ccc(N(C)C)cc3c(=O)[nH]2)c1`: the growth in experiment [1] was 44.1%; in experiment [2], 23%; in experiment [3], 52.9%; in experiment [4], 53%; in experiment [5], 9.42% (active); in experiment [6] it was 94.2%. Further, the growth was -19.2% (active) in experiment [7], 24.4% in experiment [8], 29.9% in experiment [9] and -44.8% (active) in experiment [10].

Turning to `O=C(/C=C/Nc1ccc(Cl)cc1)c1ccc2c(c1)Nc1ccccc1S2`, the growth in experiment [1] was 33.1%; in experiment [2], 8.89% (active); in [3] it was 59.5%; in [4] it was -27.5% (active); in [5] it was 13.3%; in experiment [6], 13.6%. Besides, the growth in [7] was 34.9%; in experiment [8], 43.1%; in experiment [9], -6.27% (active); in [10], 62.5%.

For the compound `N#Cc1ccc(/C=N/NC(=O)c2[nH]c3ccc(Br)cc3c2-c2ccccc2)o1`, the growth is 3.75% (active) in [1]; 22.9% in experiment [2]; 41.3% in experiment [3]; 16.6% in experiment [4]; 1.47% (active) in [5]; -2.77% (active) in experiment [6]. In addition, the growth in experiment [7] is -36.4% (active); in [8], 12.7%; in experiment [9], -1.06% (active); in experiment [10] it was -25.2% (active).

`C/C(=N\N=C1/C(=O)Nc2ccccc21)c1ccc2c(c1)Nc1ccccc1S2`: the growth in experiment [1] is 34.8%; in experiment [2] it was 56.3%; in experiment [3], 71.3%; in experiment [4], 82.9%; in experiment [5], 43.8%; in experiment [6], 82.7%. Further, the growth is 43.7% in experiment [7], 66.9% in experiment [8], 71.4% in experiment [9] and 52.6% in experiment [10].

With `CCOc1ccc(C(=O)NC(=S)Nc2ccc(S(N)(=O)=O)cc2)cc1`, the growth in [1] is 97.5% [100 µM]; in [2], 97.1% [100 µM]; in [3], 101% [100 µM]; in [4], 102% [100 µM]; in [5] it was 102% [100 µM]; in [6], 87.9% [100 µM]. In addition, the growth in experiment [7] is 77.5% [100 µM]; in experiment [8] it was 101% [100 µM]; in experiment [9] it was 99% [100 µM]; in experiment [10], 119% [100 µM].
